In all, about 5,600 compounds went through this assay and about 780 (14%) were called active. Not shown: some 3% with an inconclusive outcome.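 The calls were made as follows: active = mean signal decrease across replicates above about 35% based on untreated-well scatter, with enough replicates individually passing (limit read from the data); inconclusive = no rule stated though some were filed; inactive = the rest.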 The list is a sample of the results.

A short description of this experiment: cytotoxicity in mouse NIH/3T3 fibroblasts, confirmation, cytotoxicity control for T. cruzi proliferation inhibitor project, cell-based, cherry-pick, single point (AID 651742).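 Also: 0% = median of neutral control wells and 100% = median of positive control wells.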 The note with it: NIH/3T3 viability, CellTiter-Glo ATP luminescence, 90 h; at 8.35 µM; stronger effect = higher value.
Turning to `Cc1cc(C(=O)Nc2cccc3c2O[C@@H](CN(C)Cc2ccc(C(=O)Nc4ccccc4N)cc2)[C@H](C)CN([C@@H](C)CO)C3=O)n(C)n1`, the cytotoxicity (signal decrease) was 6% (inactive).

`C[C@@H]1CN([C@@H](C)CO)C(=O)c2cc(NC(=O)Nc3ccc(C(F)(F)F)cc3)ccc2O[C@@H](C)CCCCO[C@H]1CN(C)C(=O)c1ccccc1`: the cytotoxicity (signal decrease) is 23.5% (inactive). The value for `C[C@@H]1CN([C@H](C)CO)C(=O)c2cc(NS(=O)(=O)c3cccs3)ccc2O[C@@H](C)CCCCO[C@H]1CN(C)Cc1ccc(C(F)(F)F)cc1` was 5.21% (inactive); that for `Cc1ccc(S(=O)(=O)N(C)C[C@@H]2Oc3ncc(-c4cc5ccccc5o4)cc3C(=O)N([C@H](C)CO)C[C@@H]2C)cc1` was 38.6% (active); that for `C[C@@H]1CCCCO[C@@H](CN(C)C(=O)Nc2ccc(F)cc2)[C@H](C)CN([C@H](C)CO)C(=O)c2cc(NC(=O)Nc3cccc4ccccc34)ccc2O1` was 1.18% (inactive). As for `COc1ccc(S(=O)(=O)Nc2ccc3c(c2)C(=O)N([C@@H](C)CO)C[C@H](C)[C@H](CN(C)Cc2ccc(C(F)(F)F)cc2)O3)cc1`, the figure is 3.37% (inactive); as for `COc1cccc(S(=O)(=O)N2CCCCN3[C@H](C2)[C@H](c2ccc(C#CC(C)C)cc2)[C@@H]3CO)c1`, 19.3% (inactive); as for `O=C(C[C@H]1CC[C@@H]2[C@H](COC[C@H](O)CN2Cc2ccc(Oc3ccccc3)cc2)O1)N1CCN(c2ccccc2)CC1`, -0.257% (inactive). As for `C[C@@H]1CN([C@H](C)CO)C(=O)Cc2cc(NC(=O)Cc3ccccc3)ccc2O[C@H]1CN(C)Cc1ccc(Oc2ccccc2)cc1`, the figure is 1.79% (inactive); as for `CN(C)C(=O)c1ccc(-c2ccc([C@@H]3[C@H](CO)N4CCCCN(S(C)(=O)=O)C[C@@H]34)cc2)cc1`, 5.37% (inactive).

For the compound `C[C@H](CO)N1C[C@H](C)[C@H](CN(C)C(=O)C2CCCCC2)Oc2ncc(C#Cc3cccc(F)c3)cc2C1=O`, the cytotoxicity (signal decrease) was 25.3% (inactive). As for `C[C@@H]1CN([C@@H](C)CO)S(=O)(=O)c2ccc(C#Cc3ccc(F)cc3)cc2O[C@H]1CN(C)C(=O)NC1CCCC1`, the figure is 8.27% (inactive). The value for `Cc1cccc(-c2ccc([C@@H]3[C@H](CO)N4CCCCN(C(=O)c5ccc6c(c5)OCO6)C[C@@H]34)cc2)c1` was 69.7% (active); that for `C[C@@H]1CN([C@H](C)CO)C(=O)CCCn2nncc2CO[C@@H]1CN(C)Cc1ccc(C(=O)Nc2ccccc2N)cc1` was 14.8% (inactive). The value for `C[C@H]1CCCCO[C@H](CN(C)S(=O)(=O)c2ccc(Cl)cc2)[C@@H](C)CN([C@@H](C)CO)C(=O)c2cc(NC(=O)Nc3ccc4c(c3)OCO4)ccc2O1` was 6.45% (inactive); that for `C[C@H](CO)N1C[C@H](C)[C@@H](CN(C)S(=O)(=O)c2cccc(F)c2)OCc2ccccc2-c2c(n(C)c3ccccc23)C1=O` was -5.9% (inactive); that for `C[C@@H]1CCCCO[C@H](CN(C)Cc2ccccc2)[C@@H](C)CN([C@@H](C)CO)C(=O)c2cc(NC(=O)Nc3ccc(F)cc3)ccc2O1` was 27.1% (inactive).

For `O=C(Nc1ccccc1)N1CCCCN2[C@H](CO)[C@@H](c3ccc(C#Cc4ccccn4)cc3)[C@H]2C1`, the cytotoxicity (signal decrease) was 1.29% (inactive). The value for `CCc1cnc(N2[C@H](C#N)[C@H](c3ccc(C4=CCCC4)cc3)[C@@H]2CO)s1` was 9.56% (inactive). `C[C@H](CO)N1C[C@H](C)[C@@H](CN(C)S(=O)(=O)c2ccccc2)Oc2ncc(C#Cc3ccccc3F)cc2C1=O`: the cytotoxicity (signal decrease) is 37.2% (active). As for `C[C@@H]1CCCCO[C@H](CN(C)S(=O)(=O)c2ccc(F)cc2)[C@H](C)CN([C@@H](C)CO)C(=O)c2cc(NS(=O)(=O)c3ccccc3)ccc2O1`, the figure is -7.76% (inactive); as for `O=C(Nc1cc(F)ccc1F)N1CCCCN2[C@H](CO)[C@@H](c3ccc(-c4cncnc4)cc3)[C@H]2C1`, 15% (inactive). As to `CN1c2ccc(-c3ccccc3)cc2[C@@H]2[C@@H](CCN2C(=O)c2ccncc2)[C@@H]1CO`, the cytotoxicity (signal decrease) was 5.49% (inactive). As for `CCN(C[C@H]1[C@H](c2ccccc2)[C@H](CO)N1C(=O)C1CC1)C(=O)NC1CCCC1`, the cytotoxicity (signal decrease) is -12.5% (inactive). As for `C[C@H]1CN([C@@H](C)CO)C(=O)c2cccc(NS(=O)(=O)c3cn(C)cn3)c2O[C@@H]1CN(C)CC1CCCCC1`, the cytotoxicity (signal decrease) is -8.55% (inactive). As for `C[C@H](CO)N1C[C@H](C)[C@@H](CN(C)Cc2ccc(C(F)(F)F)cc2)OCCCC[C@H](C)Oc2ccc(NC(=O)C3CCCCC3)cc2C1=O`, the figure is 27.4% (inactive); as for `C[C@H](CO)N1C[C@H](C)[C@H](CN(C)S(=O)(=O)c2ccc(F)cc2)OCCCC[C@H](C)Oc2ccc(NS(=O)(=O)c3ccc(Cl)cc3)cc2C1=O`, 22.2% (inactive); as for `C[C@H](CO)N1C[C@H](C)[C@@H](CN(C)Cc2ccc(C(=O)Nc3ccccc3N)cc2)Oc2c(NC(=O)c3ccc(-c4nccs4)cc3)cccc2C1=O`, -13.6% (inactive). As to `C[C@H]1CCCCO[C@H](CN(C)Cc2ccc(C(F)(F)F)cc2)[C@@H](C)CN([C@@H](C)CO)C(=O)c2cc(NC(=O)C3CCCCC3)ccc2O1`, the cytotoxicity (signal decrease) was -5.99% (inactive). As for `COc1cccc(S(=O)(=O)N2CCCCN3[C@H](CO)[C@H](c4ccc(C#CC5CC5)cc4)[C@H]3C2)c1`, the figure is 24.2% (inactive). As for `CCC(=O)N1CC[C@@H]2[C@@H](CO)N(C)c3ccc(-c4ccc(F)cc4)cc3[C@@H]21`, the figure is -22.3% (inactive); as for `O=C(CN1CCOCC1)N1CCCCN2[C@@H](CO)[C@H](c3ccc(/C=C/c4ccccc4)cc3)[C@@H]2C1`, 32.3% (inactive). The value for `CCCC#Cc1ccc([C@@H]2[C@@H](C#N)N(C(=O)C3CCCC3)[C@@H]2CO)cc1` was 14.1% (inactive).

On to `COc1cccc(C#Cc2ccc([C@@H]3[C@H](C#N)N[C@H]3CO)cc2)c1`, for which the cytotoxicity (signal decrease) was -25.2% (inactive). The value for `CC(=O)N1CC[C@@H]2[C@H](CO)Nc3ccc(C#Cc4ccccc4F)cc3[C@@H]21` was -0.01% (inactive). With `CC(C)CC#Cc1ccc2c(c1)O[C@H](CN(C)S(=O)(=O)c1cccc(F)c1)[C@@H](C)CN([C@@H](C)CO)S2(=O)=O`, the cytotoxicity (signal decrease) was 14.5% (inactive).

In the case of `C[C@@H]1CN([C@@H](C)CO)S(=O)(=O)c2ccc(-c3cccc(F)c3)cc2O[C@@H]1CN(C)S(=O)(=O)c1ccccc1`, the cytotoxicity (signal decrease) is 46.5% (active). As for `Cc1ccccc1S(=O)(=O)N1CC[C@H]2[C@H](CO)Nc3ccc(-c4cccc(F)c4)cc3[C@H]21`, the figure is 52.4% (active); as for `COc1ccc(S(=O)(=O)N(C)C[C@H]2Oc3c(NC(=O)Nc4cccc5ccccc45)cccc3C(=O)N([C@@H](C)CO)C[C@H]2C)cc1`, 19.4% (inactive). As for `CC(=O)N(C)C[C@H]1Oc2cc(C#CCN(C)C)ccc2S(=O)(=O)N([C@@H](C)CO)C[C@@H]1C`, the figure is 4.99% (inactive); as for `C[C@@H]1CN([C@@H](C)CO)S(=O)(=O)c2ccc(C#Cc3ccc(F)cc3)cc2O[C@H]1CN(C)C(=O)c1ccccn1`, 30% (inactive).

With `CC(=O)N(C)C[C@@H]1[C@@H](c2ccc(-c3ccccc3F)cc2)[C@@H](CO)N1C(C)=O`, the cytotoxicity (signal decrease) was 0.445% (inactive). With `O=C(c1cccc(F)c1)N1CCCCN2[C@H](CO)[C@H](c3ccc(-c4ccncc4)cc3)[C@H]2C1`, the cytotoxicity (signal decrease) is -11.1% (inactive). The value for `C[C@H](CO)N1C[C@H](C)[C@H](CN(C)Cc2ccncc2)Oc2cc(-c3ccncc3)ccc2S1(=O)=O` was 19.9% (inactive); that for `COc1cccc(S(=O)(=O)Nc2ccc3c(c2)[C@H]2C[C@H](CC(=O)NCc4ccc(Cl)cc4)O[C@H](CO)[C@H]2O3)c1` was -23.8% (inactive); that for `C[C@@H]1CCCCO[C@@H](CN(C)Cc2ccc(C(F)(F)F)cc2)[C@@H](C)CN([C@H](C)CO)C(=O)c2cc(NC(=O)Nc3ccccc3)ccc2O1` was -2.03% (inactive). The value for `CCC(=O)N(C)C[C@@H]1Oc2cc(C#CCN(C)C)ccc2S(=O)(=O)N([C@H](C)CO)C[C@H]1C` was -1.94% (inactive); that for `COc1ccc(S(=O)(=O)N2CCCCN3[C@H](CO)[C@@H](c4ccc(C#CC(C)C)cc4)[C@H]3C2)cc1` was 27.6% (inactive). Consider `C[C@H]1CN([C@@H](C)CO)C(=O)c2cc(C#CC3CCCCC3)cnc2O[C@H]1CN(C)S(=O)(=O)c1ccccc1`, for which the cytotoxicity (signal decrease) was 4.57% (inactive). As for `C[C@@H]1CN([C@@H](C)CO)C(=O)Cc2cc(NC(=O)C3CCCCC3)ccc2O[C@@H]1CN(C)Cc1ccc(C(=O)Nc2ccccc2N)cc1`, the figure is 37.8% (active); as for `O=S(=O)(Cc1ccccc1)N1CCCCN2[C@@H](CO)[C@H](c3ccc(-c4ccccc4)cc3)[C@@H]2C1`, 41.5% (active); as for `COc1ccc(S(=O)(=O)Nc2ccc3c(c2)C(=O)N([C@H](C)CO)C[C@@H](C)[C@@H](CN(C)CC2CCCCC2)OCCCC[C@@H](C)O3)cc1`, 33.5% (inactive). In the case of `C[C@H]1CN([C@@H](C)CO)S(=O)(=O)c2ccc(C3=CCCCC3)cc2O[C@@H]1CN(C)Cc1ccccc1`, the cytotoxicity (signal decrease) is 119% (active). Take `O=C(C1CCCC1)N1CCCCN2[C@@H](CO)[C@H](c3ccc(-c4cccc(F)c4)cc3)[C@@H]2C1`: the cytotoxicity (signal decrease) was 25.5% (inactive). As for `C[C@H](CO)N1C[C@H](C)[C@@H](CN(C)C(=O)C2CCCCC2)Oc2cc(-c3ccccc3)ccc2S1(=O)=O`, the figure is 26.2% (inactive). `C[C@@H](O)C#Cc1ccc([C@@H]2[C@H](CO)N3CCCCN(S(=O)(=O)c4ccccc4)C[C@@H]23)cc1`: the cytotoxicity (signal decrease) was 1.19% (inactive). On to `C[C@@H]1CN([C@@H](C)CO)C(=O)c2cc(NC(=O)Nc3ccc4c(c3)OCO4)ccc2O[C@@H]1CN(C)Cc1ccc(Oc2ccccc2)cc1`, for which the cytotoxicity (signal decrease) was 22.6% (inactive). The value for `C[C@@H]1CCCCO[C@@H](CN(C)S(=O)(=O)c2ccc(Cl)cc2)[C@H](C)CN([C@@H](C)CO)C(=O)c2cc(NC(=O)Cc3ccccc3)ccc2O1` was 0.0515% (inactive). As for `N#C[C@@H]1[C@@H](c2ccc(/C=C/c3ccccc3)cc2)[C@@H](CO)N1C(=O)C1CC1`, the figure is 23.9% (inactive).

Source of the values: PubChem BioAssay AID651742 (Broad Institute, 2012).
